Among the data in PubChem BioAssay (NCI) are growth values, retold here.

Compounds without any hit were thinned out: in the full panel of roughly 83,000, 20% have a hit.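 Assay: single dose, 48 h. Readout: percent growth (0 = no net growth; negative = cell death). Active: <10.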 Unmarked numbers belong to inactive results. The source made the active and inactive calls.

Among the test systems are DU-145 prostate; K-562 leukemia; MALME-3M melanoma; MDA-MB-231 breast; RXF 393 renal; SF-268 CNS; SF-295 CNS; SF-539 CNS; UACC-257 melanoma; M14 melanoma; HCT-15 colon; HT29 colon; SNB-75 CNS; U251 CNS; PC-3 prostate; SK-MEL-5 melanoma; UACC-62 melanoma; LOX IMVI melanoma; SK-MEL-28 melanoma; SNB-19 CNS.
Test in all cases: NCI-60 one-dose screen, 48 h (100 = growth as untreated, 0 = no growth, -100 = all killed)
Holding throughout (conditions): 10 µM unless noted

With `Cc1ccc(-c2nc(N3CCCNCC3)c3oc(-c4ccccc4)nc3n2)cc1`, the growth is -15.2% (active) in the experiment with DU-145 prostate; -63.6% (active) with K-562 leukemia; -92.4% (active) in the experiment with MALME-3M melanoma; -91.7% (active) with MDA-MB-231 breast; -74.3% (active) with RXF 393 renal; -42.9% (active) in the experiment with SF-268 CNS. Besides, the growth in the experiment on SF-295 CNS was -89.6% (active); with SF-539 CNS, -91.4% (active); with UACC-257 melanoma it was -82.2% (active); with M14 melanoma, -94.7% (active); with HCT-15 colon, -85.1% (active); with HT29 colon it was -82.8% (active). In addition, the growth in the experiment with SNB-75 CNS was -67.3% (active); in the experiment on U251 CNS, -85.9% (active); with PC-3 prostate it was -88.7% (active); in the experiment on SK-MEL-5 melanoma, -93.4% (active); in the experiment on UACC-62 melanoma it was -91.8% (active); with LOX IMVI melanoma, -91.6% (active). In the experiment with SK-MEL-28 melanoma, the growth is -93.4% (active).

Consider `O=S(=O)(Nc1ccc(Cl)c(C(F)(F)F)c1)c1ccc(-c2cnc(C3CC3)o2)cc1`, for which the growth is 15.5% with DU-145 prostate; 5.12% (active) in the experiment on K-562 leukemia; 28.7% in the experiment with MALME-3M melanoma; 15.6% in the experiment on MDA-MB-231 breast; 8.55% (active) with RXF 393 renal; 13.7% with SF-268 CNS. The growth is 22.2% with SF-295 CNS; -35.8% (active) in the experiment with SF-539 CNS; -0.635% (active) with UACC-257 melanoma; 10.9% in the experiment on M14 melanoma; 22.5% in the experiment on HCT-15 colon; 5.34% (active) in the experiment with HT29 colon. The growth is -2.82% (active) in the experiment with SNB-75 CNS; 4.81% (active) with U251 CNS; 4.35% (active) with PC-3 prostate; 18.6% with SK-MEL-5 melanoma; -10.2% (active) in the experiment with UACC-62 melanoma; 32.9% with LOX IMVI melanoma. The growth in the experiment on SK-MEL-28 melanoma was 19.4%.

For the compound `Nc1ncnc2c1C(c1ccccc1)c1ccc3ccccc3c1O2` (centres undefined), the growth with DU-145 prostate is 99.8%; with K-562 leukemia it was 70%; in the experiment on MALME-3M melanoma, 110%; in the experiment with MDA-MB-231 breast it was 89.1%; in the experiment with RXF 393 renal, 104%; in the experiment on SF-268 CNS, 84.7%. The growth in the experiment with SF-295 CNS was 88%; in the experiment on SF-539 CNS, 90.7%; with UACC-257 melanoma it was 79.7%; with M14 melanoma it was 95.8%; in the experiment with HCT-15 colon it was 96.5%; with HT29 colon, 92.5%. Moreover, the growth is 64.7% with SNB-75 CNS; 86.4% with U251 CNS; 70.5% in the experiment with PC-3 prostate; 77.7% with SK-MEL-5 melanoma; 68.5% in the experiment on UACC-62 melanoma; 72.1% with LOX IMVI melanoma. Also, the growth with SK-MEL-28 melanoma is 103%.

For `Cc1csc(Nc2nc(-c3ccccn3)nc(C(Cl)(Cl)Cl)n2)n1`, the growth in the experiment with DU-145 prostate was 69.7%; in the experiment on K-562 leukemia it was 87.8%; in the experiment with MALME-3M melanoma it was 73.9%; with MDA-MB-231 breast, 80.3%; with RXF 393 renal, 91.4%; in the experiment with SF-268 CNS, 82.8%. The growth in the experiment on SF-295 CNS was 91%; in the experiment with SF-539 CNS, 94.2%; in the experiment on UACC-257 melanoma, 78.8%; with M14 melanoma, 83.7%; in the experiment on HCT-15 colon, 57.2%; in the experiment on HT29 colon it was 68%. Also, the growth was 90.1% in the experiment on SNB-75 CNS; 62.2% in the experiment with U251 CNS; 91.1% with PC-3 prostate; 86.2% in the experiment with SK-MEL-5 melanoma; 84.3% in the experiment with UACC-62 melanoma; 49.4% in the experiment on LOX IMVI melanoma. Also, the growth in the experiment on SK-MEL-28 melanoma was 87.6%.

Take `Nc1ncnc2c1C(c1ccc(Br)cc1)c1sc3c(F)cccc3c1O2` (centres undefined): the growth in the experiment with DU-145 prostate is 102%; in the experiment with K-562 leukemia it was 99.1%; in the experiment on MALME-3M melanoma, 127%; in the experiment on MDA-MB-231 breast it was 79.7%; in the experiment with RXF 393 renal it was 104%; in the experiment with SF-268 CNS, 98.9%. Moreover, the growth in the experiment with SF-295 CNS was 102%; with SF-539 CNS it was 102%; in the experiment with UACC-257 melanoma, 114%; in the experiment with M14 melanoma it was 103%; with HCT-15 colon it was 97.1%; in the experiment with HT29 colon, 100%. The growth with SNB-75 CNS was 83.7%; with SNB-19 CNS it was 110%; in the experiment with U251 CNS, 98%; in the experiment with SK-MEL-5 melanoma it was 96.2%; in the experiment with SK-MEL-28 melanoma, 119%.

On to `COC(=O)c1c(C)nc(C)c2c1C(=O)C(Br)=C(NCc1ccccc1)C2=O`, for which the growth in the experiment on DU-145 prostate is 38%; in the experiment with K-562 leukemia it was 21%; in the experiment with MALME-3M melanoma, -75.4% (active); in the experiment on MDA-MB-231 breast, 14.8%; with RXF 393 renal it was 52.4%; in the experiment with SF-268 CNS, 33%. The growth with SF-295 CNS was 30.1%; in the experiment on SF-539 CNS, 7.13% (active); in the experiment with UACC-257 melanoma it was -7.87% (active); in the experiment with M14 melanoma it was 14%; in the experiment with HCT-15 colon, 11.6%; with HT29 colon it was 6.01% (active). The growth with SNB-75 CNS was 100%; in the experiment on U251 CNS it was 20.1%; with PC-3 prostate, 16.1%; in the experiment on SK-MEL-5 melanoma, -96.5% (active); with UACC-62 melanoma, -10.8% (active); in the experiment with LOX IMVI melanoma, 6.45% (active). For the same compound, the growth in the experiment with SK-MEL-28 melanoma is 56.4%.

On to `CCCCCN1C(=O)/C(=c2\sc3n(c2=O)C2C(NN=3)N(CC)C(=O)N2CC)c2ccccc21` (centres undefined), for which the growth was -67.1% (active) with DU-145 prostate; -71.9% (active) in the experiment on K-562 leukemia; -32.4% (active) in the experiment with MALME-3M melanoma; -30.8% (active) in the experiment on MDA-MB-231 breast; -28.9% (active) with RXF 393 renal; -2.82% (active) in the experiment with SF-268 CNS. Moreover, the growth with SF-295 CNS is -24.8% (active); in the experiment on SF-539 CNS it was -90.2% (active); in the experiment on UACC-257 melanoma, 31.5%; with M14 melanoma it was -9.92% (active); in the experiment on HCT-15 colon, 1.05% (active); with HT29 colon, -57.1% (active). Moreover, the growth is -51.5% (active) with SNB-75 CNS; -83.4% (active) in the experiment on U251 CNS; -20.2% (active) in the experiment with PC-3 prostate; 16.8% in the experiment on SK-MEL-5 melanoma; 10.7% in the experiment with UACC-62 melanoma; -43.5% (active) in the experiment on LOX IMVI melanoma. Moreover, the growth in the experiment on SK-MEL-28 melanoma is 19.2%.

Consider `N#Cc1ccc2c(c1)C(=O)c1c-2n(CCCN)c(=O)c2cc([N+](=O)[O-])ccc12`, for which the growth is -100% (active) with DU-145 prostate; -100% (active) in the experiment on K-562 leukemia; -82.3% (active) in the experiment on MALME-3M melanoma; -100% (active) in the experiment on MDA-MB-231 breast; -87.9% (active) with RXF 393 renal; -92.1% (active) in the experiment on SF-268 CNS. The growth was -73.9% (active) in the experiment on SF-295 CNS; -98.2% (active) in the experiment with SF-539 CNS; -100% (active) in the experiment on UACC-257 melanoma; -100% (active) in the experiment on M14 melanoma; -90.8% (active) with HCT-15 colon; -100% (active) in the experiment with HT29 colon. The growth in the experiment with SNB-75 CNS, in the experiment on U251 CNS, in the experiment on SK-MEL-5 melanoma, with UACC-62 melanoma, in the experiment with LOX IMVI melanoma and in the experiment with SK-MEL-28 melanoma was -100% (active) throughout.
